Results taken from PubChem BioAssay (EPA / NIEHS).
Results filed as inconclusive are left out. A structure can be active in one record and inactive in another. Calls of active or inactive are those of the source. How the source made its calls, unless noted: active means hit-call score of the fitted dose curve at least 0.9, where 1 is the maximum; inconclusive means response in the unintended direction; inactive means score below 0.9.

Key:
[1] = ATG_TCF_b_cat_CIS: Attagene CIS-FACTORIAL HepG2 Assay for human T-Cell-Factor with beta-catenin (TCF/b-cat) (AID 2282965; active means hit-call score of the fitted dose curve at least 0.9, where 1 is the maximum; inactive means score below 0.9); conditions: HepG2 TCF/beta-catenin cis-reporter transcription, actives raise or lower the signal
How it was run: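 HepG2 cells transiently transfected with multiple cis-promoter-regulated reporter transcription units, so endogenous transcription factor activity is measured. Reporter mRNA read 24 hours after dosing by RT-PCR, fluorescent labelling and capillary electrophoresis; bidirectional fitting against DMSO.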

[2] = ATG_TAL_CIS: Attagene CIS-FACTORIAL HepG2 Assay for human TAL Basal Promoter (AID 2282966; active means hit-call score of the fitted dose curve at least 0.9, where 1 is the maximum; inactive means score below 0.9;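 further: background control endpoint measuring basal TAL promoter reporter mRNA not a specific factor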); conditions: HepG2 Attagene cis-factorial TAL promoter reporter; actives raise or lower the signal
How it was run: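 Transiently transfected HepG2 (cis-regulated reporter units), 24 h treatment, mRNA read by fluorescent CE after RT-PCR; bidirectional fit, DMSO baseline.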

[3] = ATG_TGFb_CIS: Attagene CIS-FACTORIAL HepG2 Assay for human Transforming Growth Factor (TGF) (AID 2282967; active means hit-call score of the fitted dose curve at least 0.9, where 1 is the maximum; inactive means score below 0.9); conditions: HepG2 Attagene CIS TGFb reporter, mRNA transcription; actives raise or lower the signal
How it was run: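 Cells were dosed for 24 hours, after which total RNA was reverse-transcribed and reporter sequences amplified, labeled and sized by capillary electrophoresis. Activity was fitted in both directions against DMSO.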

[4] = ATG_VDRE_CIS: Attagene CIS-FACTORIAL HepG2 Assay for human Vitamin D Receptor Element (VDRE) (AID 2282968; active means hit-call score of the fitted dose curve at least 0.9, where 1 is the maximum; inactive means score below 0.9); conditions: HepG2 VDRE cis-reporter transcription, actives raise or lower the signal
How it was run: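 Transfected HepG2 reporter cells, chemical treatment 24 h. RNA isolated, cDNA amplified with reporter-specific primers, products analysed by capillary electrophoresis. Endpoint fitted in both directions versus DMSO.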

[5] = biological target: Estrogen receptor (Homo sapiens) (UniProt P03372); assay: ATG_ERa_TRANS: Attagene TRANS-FACTORIAL HepG2 Assay for human Estrogen Receptor alpha (ERa) (AID 2282970); conditions: HepG2 Attagene TRANS ERa GAL4 reporter, mRNA
Sequence of Estrogen receptor (Homo sapiens) (P03372 whole entry, looked up, the tested form may be a part): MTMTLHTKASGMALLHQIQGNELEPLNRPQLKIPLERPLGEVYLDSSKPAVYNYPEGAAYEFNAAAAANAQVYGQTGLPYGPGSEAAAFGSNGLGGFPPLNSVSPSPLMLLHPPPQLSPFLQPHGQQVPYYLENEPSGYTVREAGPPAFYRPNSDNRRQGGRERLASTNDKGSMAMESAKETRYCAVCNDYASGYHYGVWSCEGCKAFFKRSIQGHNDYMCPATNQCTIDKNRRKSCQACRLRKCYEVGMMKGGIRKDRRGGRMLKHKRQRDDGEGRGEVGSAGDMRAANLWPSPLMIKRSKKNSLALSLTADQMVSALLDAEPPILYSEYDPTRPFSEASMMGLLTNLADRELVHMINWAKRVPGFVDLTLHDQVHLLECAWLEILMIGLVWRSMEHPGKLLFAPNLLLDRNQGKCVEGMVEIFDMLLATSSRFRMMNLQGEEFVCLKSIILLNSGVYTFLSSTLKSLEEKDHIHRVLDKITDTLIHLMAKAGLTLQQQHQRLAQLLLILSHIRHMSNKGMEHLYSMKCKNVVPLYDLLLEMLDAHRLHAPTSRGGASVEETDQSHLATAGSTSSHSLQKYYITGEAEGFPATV
How it was run: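 One of 30 multiplexed endpoints from a HepG2 TRANS system, this one reports ERa-Gal4-driven reporter mRNA. Transcripts were quantified 24 hours post-dosing by fluorescent RT-PCR and capillary electrophoresis, with activity scored as induction over DMSO.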

[6] = biological target: Steroid hormone receptor ERR1 (Homo sapiens) (UniProt P11474); assay: ATG_ERRa_TRANS: Attagene TRANS-FACTORIAL HepG2 Assay for human Estrogen-Related Receptor alpha (ERRa) (AID 2282971); conditions: HepG2 Attagene TRANS reporter, ERRa transactivation
How it was run: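 HepG2 cells transiently transfected with multiplexed GAL4-UAS reporter units reading chimeric ERRa-Gal4 activity; 24 h compound exposure. Reporter mRNA measured by RT-PCR, 6-FAM labelling, HpaI digest and capillary electrophoresis; gain of signal fitted versus DMSO baseline.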

[7] = biological target: X-box-binding protein 1 (Homo sapiens) (UniProt P17861); assay: ATG_Xbp1_CIS: Attagene CIS-FACTORIAL HepG2 Assay for human X-box Binding Protein 1 (XBP1) (AID 2282972; active means hit-call score of the fitted dose curve at least 0.9, where 1 is the maximum; inactive means score below 0.9); conditions: HepG2 XBP1 cis-element reporter, Attagene multiplex; actives raise or lower the signal
Sequence of X-box-binding protein 1 (Homo sapiens) (P17861 whole entry, looked up): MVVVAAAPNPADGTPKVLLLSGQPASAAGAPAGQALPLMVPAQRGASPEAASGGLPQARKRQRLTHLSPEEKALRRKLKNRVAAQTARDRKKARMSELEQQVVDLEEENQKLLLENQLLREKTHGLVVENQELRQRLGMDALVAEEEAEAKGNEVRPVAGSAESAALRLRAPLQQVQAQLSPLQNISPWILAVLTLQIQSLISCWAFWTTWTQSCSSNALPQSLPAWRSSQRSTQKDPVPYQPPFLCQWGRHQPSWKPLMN
How it was run: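 Reporter transcripts were quantified by RT-PCR with fluorescent primer extension and capillary electrophoresis after 24 h chemical exposure. Cells: transiently transfected HepG2 carrying cis-regulated reporter constructs; data fitted bidirectionally relative to DMSO.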

[8] = ATG_M_19_TRANS: Attagene TRANS-FACTORIAL HepG2 Assay for M19 Transcription Factor (Internal Marker) (AID 2282974); conditions: HepG2 Attagene TRANS-FACTORIAL M19 internal marker reporter
How it was run: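 Using RT-PCR and capillary electrophoresis, reporter mRNA from transiently transfected human HepG2 cells was quantified following 24 h exposure; activity was fitted in the positive direction against DMSO.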

[9] = ATG_GAL4_TRANS: Attagene TRANS-FACTORIAL HepG2 Assay for GAL4 (Internal Marker) (AID 2282976); conditions: HepG2 Attagene TRANS GAL4 internal marker reporter
How it was run: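 HepG2 cells transiently transfected with multiplexed GAL4-UAS reporter constructs were dosed for 24 h. Reporter mRNA was measured by RT-PCR, 6-FAM primer extension, HpaI digestion and capillary electrophoresis, and gain of signal was fitted relative to DMSO.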

[10] = biological target: Estrogen-related receptor gamma (Homo sapiens) (UniProt P62508); assay: ATG_ERRg_TRANS: Attagene TRANS-FACTORIAL HepG2 Assay for human Estrogen-Related Receptor gamma (ERRg) (AID 2282977); conditions: HepG2 Attagene TRANS reporter, ERRg transactivation;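 further: hits increase reporter signal over DMSO so potencies reflect activators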
How it was run: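 Readout: fluorescent reporter-mRNA fragments resolved by capillary electrophoresis after RT-PCR and HpaI cut. Cells: transiently transfected HepG2 carrying GAL4-UAS reporters driven by exogenous NR-Gal4 chimeras, dosed 24 h. Activity fitted upward relative to DMSO baseline.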

[11] = biological target: Glucocorticoid receptor (Homo sapiens) (UniProt P04150); assay: ATG_GR_TRANS: Attagene TRANS-FACTORIAL HepG2 Assay for human Glucocorticoid Receptor (GR) (AID 2282978); conditions: HepG2 Attagene TRANS GR reporter, mRNA transcription;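 further: activators score as hits since higher reporter transcript over DMSO is fitted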
Sequence of Glucocorticoid receptor (Homo sapiens) (P04150 whole entry, looked up, the tested form may be a part): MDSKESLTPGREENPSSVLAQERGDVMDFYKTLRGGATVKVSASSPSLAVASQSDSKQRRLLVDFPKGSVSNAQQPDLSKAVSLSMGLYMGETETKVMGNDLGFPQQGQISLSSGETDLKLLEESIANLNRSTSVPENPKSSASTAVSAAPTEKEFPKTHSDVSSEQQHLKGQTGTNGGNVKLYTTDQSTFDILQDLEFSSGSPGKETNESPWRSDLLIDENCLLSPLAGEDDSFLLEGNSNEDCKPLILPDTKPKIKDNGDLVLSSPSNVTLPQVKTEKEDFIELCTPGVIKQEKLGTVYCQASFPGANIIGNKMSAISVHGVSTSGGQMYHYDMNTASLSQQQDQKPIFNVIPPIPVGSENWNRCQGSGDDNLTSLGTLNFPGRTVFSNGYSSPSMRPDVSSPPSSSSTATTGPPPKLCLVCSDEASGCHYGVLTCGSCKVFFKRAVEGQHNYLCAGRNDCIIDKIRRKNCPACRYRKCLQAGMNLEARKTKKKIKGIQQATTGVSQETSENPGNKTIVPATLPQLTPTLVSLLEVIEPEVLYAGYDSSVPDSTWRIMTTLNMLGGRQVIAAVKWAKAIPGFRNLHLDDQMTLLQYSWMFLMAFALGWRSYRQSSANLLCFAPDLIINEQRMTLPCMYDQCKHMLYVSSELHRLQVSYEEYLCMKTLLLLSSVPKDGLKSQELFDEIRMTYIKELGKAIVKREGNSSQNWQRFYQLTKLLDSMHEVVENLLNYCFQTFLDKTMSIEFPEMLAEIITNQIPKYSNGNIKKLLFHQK
How it was run: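 Exogenous NR-GAL4 fusion activity was assessed through induced GAL4-UAS reporter transcripts in transfected human HepG2 cells, quantified after 24 h by RT-PCR and fluorescent capillary electrophoresis with DMSO as baseline.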

[12] = biological target: Bile acid receptor (Homo sapiens) (UniProt Q96RI1); assay: ATG_FXR_TRANS: Attagene TRANS-FACTORIAL HepG2 Assay for Farnesoid X Receptor (FXR) (AID 2282979); conditions: HepG2 Attagene TRANS FXR-GAL4 reporter transcription;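 further: hits raise reporter mRNA above DMSO so AC50 marks FXR activation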
Sequence of Bile acid receptor (Homo sapiens) (Q96RI1 whole entry, looked up, the tested form may be a part): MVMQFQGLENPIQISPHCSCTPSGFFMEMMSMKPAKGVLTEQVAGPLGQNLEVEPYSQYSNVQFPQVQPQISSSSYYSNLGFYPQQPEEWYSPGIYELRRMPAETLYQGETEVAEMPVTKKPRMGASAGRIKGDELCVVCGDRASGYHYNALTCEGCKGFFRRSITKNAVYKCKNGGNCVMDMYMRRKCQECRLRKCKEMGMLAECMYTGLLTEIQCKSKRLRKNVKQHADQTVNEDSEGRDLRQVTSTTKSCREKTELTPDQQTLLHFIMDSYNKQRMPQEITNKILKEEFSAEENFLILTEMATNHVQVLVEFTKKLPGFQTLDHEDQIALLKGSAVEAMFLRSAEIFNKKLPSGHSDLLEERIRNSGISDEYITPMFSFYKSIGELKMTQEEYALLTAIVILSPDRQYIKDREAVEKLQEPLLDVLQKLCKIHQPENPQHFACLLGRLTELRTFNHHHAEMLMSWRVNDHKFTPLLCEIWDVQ
How it was run: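 HepG2 cells transiently transfected with reporter constructs in which a chimeric FXR-GAL4 protein drives a GAL4-UAS reporter; 24 h compound exposure. Reporter mRNA measured by RT-PCR, FAM labelling, HpaI digestion and capillary electrophoresis; gain-of-signal versus DMSO.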

[13] = biological target: Oxysterols receptor LXR-alpha (Homo sapiens) (UniProt Q13133); assay: ATG_LXRa_TRANS: Attagene TRANS-FACTORIAL HepG2 Assay for human Liver X Receptor alpha (LXRa) (AID 2282980); conditions: HepG2 Attagene TRANS reporter, LXRa transactivation
Sequence of Oxysterols receptor LXR-alpha (Homo sapiens) (Q13133 whole entry, looked up, the tested form may be a part): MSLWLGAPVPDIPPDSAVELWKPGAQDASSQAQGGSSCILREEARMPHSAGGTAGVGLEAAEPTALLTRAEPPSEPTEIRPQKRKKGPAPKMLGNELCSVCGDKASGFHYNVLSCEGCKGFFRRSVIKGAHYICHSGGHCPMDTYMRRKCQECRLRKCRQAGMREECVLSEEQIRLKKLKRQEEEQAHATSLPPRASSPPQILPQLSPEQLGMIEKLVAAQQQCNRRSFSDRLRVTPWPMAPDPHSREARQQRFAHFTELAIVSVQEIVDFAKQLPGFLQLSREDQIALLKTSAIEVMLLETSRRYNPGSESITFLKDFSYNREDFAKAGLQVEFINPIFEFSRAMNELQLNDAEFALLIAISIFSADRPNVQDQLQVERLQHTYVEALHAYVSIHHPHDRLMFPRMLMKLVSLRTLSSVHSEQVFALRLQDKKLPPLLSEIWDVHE
How it was run: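 HepG2 cells were transiently transfected with multiplexed reporter units driven by chimeric LXRa–GAL4 fusion proteins, then dosed for 24 h. Reporter mRNA was quantified by RT-PCR, fluorescent labelling and capillary electrophoresis; gain of signal fitted against DMSO baseline.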

[14] = biological target: Oxysterols receptor LXR-beta (Homo sapiens) (UniProt P55055); assay: ATG_LXRb_TRANS: Attagene TRANS-FACTORIAL HepG2 Assay for human Liver X Receptor beta (LXRb) (AID 2282981); conditions: HepG2 Attagene TRANS GAL4-LXRb reporter, mRNA
Sequence of Oxysterols receptor LXR-beta (Homo sapiens) (P55055 whole entry, looked up, the tested form may be a part): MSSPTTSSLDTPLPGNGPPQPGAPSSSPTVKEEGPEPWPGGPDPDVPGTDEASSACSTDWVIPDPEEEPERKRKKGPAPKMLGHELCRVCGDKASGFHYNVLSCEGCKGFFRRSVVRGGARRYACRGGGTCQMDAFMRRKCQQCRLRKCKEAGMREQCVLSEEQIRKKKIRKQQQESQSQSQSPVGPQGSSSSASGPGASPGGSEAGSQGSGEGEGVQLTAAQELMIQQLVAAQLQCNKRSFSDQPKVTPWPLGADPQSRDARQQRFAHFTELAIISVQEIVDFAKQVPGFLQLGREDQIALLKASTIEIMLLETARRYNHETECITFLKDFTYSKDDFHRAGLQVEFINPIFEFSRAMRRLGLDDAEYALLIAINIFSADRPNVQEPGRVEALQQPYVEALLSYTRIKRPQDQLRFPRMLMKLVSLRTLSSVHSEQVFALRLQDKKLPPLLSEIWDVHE
How it was run: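 Liver-derived HepG2 cells transfected with Gal4-responsive reporters were dosed for 24 h. Activation was scored as rise in reporter mRNA, by RT-PCR and capillary electrophoresis, above DMSO baseline.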

[15] = ATG_M_06_TRANS: Attagene TRANS-FACTORIAL HepG2 Assay for M06 Transcription Factor (Internal Marker) (AID 2282983); conditions: HepG2 Attagene TRANS M06 internal marker reporter;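 further: reporter transcript level by RT-PCR then capillary electrophoresis fluorescence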
How it was run: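 In this multiplexed HepG2 system, compounds are incubated 24 h with cells carrying GAL4-UAS reporter units. Reporter RNA is amplified and resolved by capillary electrophoresis, and induction is scored against DMSO.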

[16] = ATG_M_32_TRANS: Attagene TRANS-FACTORIAL HepG2 Assay for M32 Transcription Factor (Internal Marker) (AID 2282984); conditions: HepG2 Attagene TRANS M32 internal marker reporter;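 further: transcript level of a background control reporter unit measured by RT-PCR and capillary electrophoresis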
How it was run: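 Fluorescence-detected mRNA induction, HepG2 liver cells, 24 h after dosing. Multiple GAL4-UAS reporter units introduced by transient transfection; background-control endpoint analysed for gain of signal against DMSO.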

[17] = biological target: Nuclear receptor subfamily 4 group A member 2 (Homo sapiens) (UniProt P43354); assay: ATG_NURR1_TRANS: Attagene TRANS-FACTORIAL HepG2 Assay for human Nuclear Receptor Related Protein 1 (NURR1) (AID 2282985); conditions: HepG2 Attagene TRANS reporter, mRNA readout
Sequence of Nuclear receptor subfamily 4 group A member 2 (Homo sapiens) (P43354 whole entry, looked up, the tested form may be a part): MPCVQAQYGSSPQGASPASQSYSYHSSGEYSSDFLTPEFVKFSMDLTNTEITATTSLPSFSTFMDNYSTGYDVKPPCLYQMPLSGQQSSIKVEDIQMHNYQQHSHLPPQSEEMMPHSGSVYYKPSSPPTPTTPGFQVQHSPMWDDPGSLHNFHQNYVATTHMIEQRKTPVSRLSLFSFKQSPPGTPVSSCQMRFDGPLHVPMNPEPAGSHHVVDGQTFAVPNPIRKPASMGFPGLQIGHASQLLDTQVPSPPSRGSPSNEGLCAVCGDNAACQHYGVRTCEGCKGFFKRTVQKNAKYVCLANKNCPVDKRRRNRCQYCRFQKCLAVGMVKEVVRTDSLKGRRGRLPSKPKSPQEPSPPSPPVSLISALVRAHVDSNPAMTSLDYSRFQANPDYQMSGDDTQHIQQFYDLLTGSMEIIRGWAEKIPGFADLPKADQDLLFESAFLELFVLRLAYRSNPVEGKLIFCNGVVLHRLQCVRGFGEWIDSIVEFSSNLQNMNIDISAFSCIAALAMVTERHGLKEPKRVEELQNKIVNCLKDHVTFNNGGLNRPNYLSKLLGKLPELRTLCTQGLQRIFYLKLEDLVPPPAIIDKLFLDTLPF
How it was run: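 Chimeric NR-Gal4 proteins were expressed in human HepG2 cells bearing GAL4-UAS reporter units, and induced reporter mRNA was quantified 24 h post-dosing by RT-PCR and capillary electrophoresis.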

[18] = biological target: Transcriptional activator Myb (Homo sapiens) (UniProt P10242); assay: ATG_Myb_CIS: Attagene CIS-FACTORIAL HepG2 Assay for human Myeloblastosis (Myb) Proto-Oncogene Transcription Factor (AID 2282986; active means hit-call score of the fitted dose curve at least 0.9, where 1 is the maximum; inactive means score below 0.9); conditions: HepG2 Attagene CIS-FACTORIAL Myb reporter transcription; actives raise or lower the signal
Sequence of Transcriptional activator Myb (Homo sapiens) (P10242 whole entry, looked up): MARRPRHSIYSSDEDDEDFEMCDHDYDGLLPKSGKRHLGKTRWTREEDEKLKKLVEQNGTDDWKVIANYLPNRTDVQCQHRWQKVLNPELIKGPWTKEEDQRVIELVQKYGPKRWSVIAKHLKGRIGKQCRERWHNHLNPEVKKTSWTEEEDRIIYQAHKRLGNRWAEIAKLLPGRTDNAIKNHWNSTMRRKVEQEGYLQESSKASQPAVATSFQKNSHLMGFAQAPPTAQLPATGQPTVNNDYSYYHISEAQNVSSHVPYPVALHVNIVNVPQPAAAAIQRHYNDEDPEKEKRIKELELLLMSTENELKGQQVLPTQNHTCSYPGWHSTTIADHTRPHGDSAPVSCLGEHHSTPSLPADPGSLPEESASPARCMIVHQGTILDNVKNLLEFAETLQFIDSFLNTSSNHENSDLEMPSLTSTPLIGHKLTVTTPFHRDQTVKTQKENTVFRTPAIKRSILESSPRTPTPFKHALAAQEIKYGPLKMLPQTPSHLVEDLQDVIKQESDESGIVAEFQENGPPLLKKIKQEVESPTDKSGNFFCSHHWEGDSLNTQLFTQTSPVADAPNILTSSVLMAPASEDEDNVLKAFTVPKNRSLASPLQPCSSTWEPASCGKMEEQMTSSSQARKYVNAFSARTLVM
How it was run: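 In this HepG2 transient-transfection format, cis-regulated reporter mRNA is quantified 24 h post-dosing by RT-PCR with capillary electrophoresis, fitted bidirectionally to DMSO baseline.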

[19] = biological target: Nuclear receptor subfamily 1 group I member 3 (Homo sapiens) (UniProt Q14994); assay: ATG_CAR_TRANS: Attagene TRANS-FACTORIAL HepG2 Assay for human Constitutive Androstane Receptor (CAR) (AID 2282969); conditions: HepG2 Attagene TRANS-FACTORIAL CAR reporter;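 further: activators raise reporter mRNA above DMSO so AC50 marks induction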
Sequence of Nuclear receptor subfamily 1 group I member 3 (Homo sapiens) (Q14994 whole entry, looked up, the tested form may be a part): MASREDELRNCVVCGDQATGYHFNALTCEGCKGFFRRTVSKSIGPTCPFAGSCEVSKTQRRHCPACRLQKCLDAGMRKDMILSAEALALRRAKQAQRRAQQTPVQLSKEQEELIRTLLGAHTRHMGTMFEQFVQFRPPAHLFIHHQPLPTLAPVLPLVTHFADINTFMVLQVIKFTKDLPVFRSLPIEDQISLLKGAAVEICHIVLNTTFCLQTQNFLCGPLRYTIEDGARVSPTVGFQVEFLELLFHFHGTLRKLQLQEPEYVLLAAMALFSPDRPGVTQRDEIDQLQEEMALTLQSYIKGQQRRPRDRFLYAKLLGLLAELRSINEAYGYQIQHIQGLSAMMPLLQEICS
How it was run: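 Steps: transient transfection of HepG2 with multiple GAL4-UAS reporter units; 24 h compound incubation; RNA isolation, RT-PCR, 6-FAM primer extension, HpaI digest; capillary electrophoresis. Gain-of-signal relative to DMSO negative control.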

[20] = biological target: Hepatocyte nuclear factor 4-alpha (Homo sapiens) (UniProt P41235); assay: ATG_HNF4a_TRANS: Attagene TRANS-FACTORIAL HepG2 Assay for human Hepatocyte Nuclear Factor 4 alpha (HNF4a) (AID 2282982); conditions: HepG2 HNF4a transactivation reporter, mRNA readout
How it was run: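 Using HepG2 liver cells transfected with GAL4-UAS reporter units, chemical-induced mRNA increases were assessed after 24 hours. Fluorescent RT-PCR fragments were separated by capillary electrophoresis and compared with DMSO negative controls.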

Measured: AC50

C=C(C)C(=O)OCC(F)(F)C(F)(F)C(F)(F)F
active: [5] 30.7 µM
inactive: [1] | [2] | [3] | [4] | [5] | [6] | [7] | [8] | [9] | [10] | [11] | [12] | [13] | [14] | [15] | [16] | [17] | [18]

Cc1ccc(S(=O)(=O)OCC(F)(F)C(F)(F)C(F)(F)C(F)(F)C(F)(F)C(F)F)cc1
inactive: [1] | [2] | [3] | [4] | [19] | [5] | [7] | [9] | [11] | [12] | [13] | [14] | [15] | [16] | [18]

N=C(N)C(F)(F)C(F)(F)C(F)(F)C(F)(F)C(F)(F)C(F)(F)C(F)(F)F
inactive: [1] | [2] | [3] | [4] | [19] | [7] | [8] | [12] | [15] | [16] | [18]
active: [5] 40.6 µM

CC(C)(C)c1ccc(OC2CCCCC2O)cc1 (stereo not drawn)
inactive: [1] | [2] | [3] | [19] | [5] | [7] | [8] | [9] | [12] | [13] | [14]
active: [4] 26.8 µM | [17] 100 µM

O=C(C=Cc1ccccc1)OCC=Cc1ccccc1
active: [5] 18 µM
inactive: [1] | [2] | [3] | [4] | [19] | [7] | [8] | [9] | [14] | [20] | [15] | [16] | [18]
